Screens as filed in PubChem.
The list is not random: actives were taken first. Their share in the collection is about 7.1%.
ELG1 genotoxic – qHTS screen for small molecules that induce genotoxicity in human embryonic kidney (HEK293T) cells expressing luciferase-tagged ELG1. HEK293T ELG1-luciferase reporter, luminescence, 16 h. Potency, µM (series often up to 46 µM), inactives show at the highest dose activity change, positive = activation, actives largely listed as activators. hit rate 1.3% among 330,000. AID 504466, 2011; also: % of control where 0% means no effect; nearly all actives have a fitted effect of over 60% in size
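Screening used a luciferase reporter fused to human ELG1 in HEK293T cells. Luminescence was read on a CCD plate imager after 16 hr exposure and 30 min ONE-Glo incubation.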
SW480 rereplic – A quantitative high throughput screen for small molecules that induce DNA re-replication in SW480 colon adenocarcinoma cells; SW480 DNA re-replication, Hoechst DNA content imaging, 48 h; Potency, µM (titrated, usually from 46.1 µM), for the others: top-dose re-replication activation, usual class: activators; hit rate 1.8% among 340,000; AID 624297, 2012; also: % of control where 0% means no effect; nearly all actives have a fitted effect of over 55% in size
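Per well, 250 cells were exposed to pinned compound for 48 hr. Nuclear DNA was visualised with Hoechst (40 min, 37 C) and total object intensity recorded by fluorescence scanning.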
ELG1 repair inh – qHTS screen for small molecules that inhibit ELG1-dependent DNA repair in human embryonic kidney (HEK293T) cells expressing luciferase-tagged ELG1. HEK293T ELG1-luciferase reporter, luminescence, 16 h; DNA damage induced by 5-fluorouridine. Potency, µM (titrated, usually from 46.1 µM), for the others: top-dose activity change, negative = inhibition, most hits filed as inhibitors. AID 504467, 2011. hit rate 2.3% among 330,000; also: % is scaled to controls: 0 for no effect and ±100 for the full control effect; nearly all actives have a fitted effect of over 55% in size
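In this reporter screen, reduction of luminescence relative to DMSO vehicle indicated activity. Compounds and 5-fluorouridine were added together to 2,000 cells per well, incubated for 16 hr at 37 °C, then developed with ONE-Glo.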
AT treatment – qHTS Assay for Identifying a Potential Treatment of Ataxia-Telangiectasia | F2112 A-T fibroblasts, KAP-1 phosphorylation AlphaLISA; neocarzinostatin DNA damage 30 min before lysis | Potency, µM (highest dose often 57.5 µM), without a hit: top-dose activation, actives largely listed as activators | hit rate 0.19% among 320,000 | AID 485349, 2010; also: % of control where 0% means no effect; nearly all actives have a fitted effect of over 45% in size
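ATM-like activity read as KAP-1 phosphorylation via AlphaLISA donor/acceptor antibody pairs after lysis and 6 hr at 25C. Cells were ATM-null patient fibroblasts (F2112, hTERT), dosed 60 min, then exposed to the DSB inducer NCS for 30 min.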
MCF10A rereplic – A quantitative high throughput screen for small molecules that induce DNA re-replication in MCF 10a normal breast cells | hit rate 2.9% among 350,000 | AID 624296, 2012 | MCF 10A DNA re-replication, Hoechst nuclear intensity, 48 h | Potency, µM (series often up to 46.1 µM), for inactives: at the highest dose activity, positive = re-replication, most hits filed as activators; also: % of control where 0% means no effect; nearly all actives have a fitted effect of over 50% in size
p53 reactivation – qHTS assay for re-activators of p53 using a Luc reporter. H1299 p53-A138V BP100-luciferase reporter, luminescence, 24 h. Potency, µM (doses to about 92.2 µM), for inactives: at the top dose activity change, positive = activation, actives largely listed as activators. hit rate 0.063% among 320,000. AID 504706, 2011; also: % of control where 0% means no effect; nearly all actives have a fitted effect of over 45% in size
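p53-null H1299 cells stably carrying temperature-sensitive p53-A138V and a BP100-luciferase reporter were pinned with compounds (4-point, 1:5 series) and held 24 hrs at 37 deg C. Luminescence was read 10 min after detection reagent.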
* = called active by the depositor; ? = inconclusive; . = no result shown; ! = not confirmed by another sample; [ ] = dose if it differs, or a comment. Calls follow the shape of the dose curve; as a rule, active = well fitted curve in the direction sought with a large enough effect; inconclusive = small, poorly fitted or top-dose-only effect, or another doubt; inactive = no such curve, though single readings can be large; an effect the other way counts as inactive or inconclusive. Potency is read from the fitted curve at half-maximal effect.

SMILES	ELG1 genotoxic	SW480 rereplic	ELG1 repair inh	AT treatment	MCF10A rereplic	p53 reactivation
C/C=C(\C)C(=O)N[C@@H](c1ccccc1)[C@@H](O)C(=O)O[C@H]1C[C@@]2(O)[C@@H](OC(=O)c3ccccc3)C3[C@](C)(C(=O)[C@H](OC(C)=O)C(=C1C)C2(C)C)[C@@H](O)C[C@H]1OC[C@@]31OC(C)=O (stereo partly specified)	3.6%	1.16µM*	17.7%	-10.5%	0.291µM*	.
COc1ccc(-n2c(/C=C/c3ccc(O)cc3)nc3ccccc3c2=O)cc1	-6.0%	-2.6%	?	6.8%	0.82µM*	.
COc1cccc(-n2c(/C=C/c3ccccn3)nc3ccccc3c2=O)c1	-16.3%	?	?	26.7%	?	.
O=S(=O)(CCN1CCN(c2ccccn2)CC1)c1ccc(Cl)cc1Cl	-3.2%	2.8%	-17.2%	1.0%	?	-1.6%
O=C1NCCOC(=O)[C@@H](Cc2ccc(F)cc2)CC/C=C/C[C@H]1CC(=O)N(CCO)Cc1ccccc1	-6.4%	2.3%	?	7.6%	-3.4%	5.8%
CC(C)[C@@]1(NC(=O)[C@@H]2C[C@@H]3c4cccc5[nH]cc(c45)C[C@H]3N(C)C2)O[C@@]2(O)[C@@H]3CCCN3C(=O)[C@H](Cc3ccccc3)N2C1=O	-2.3%	18.4µM*!	-13.9%	1.8%	20.6µM*!	6.0%
CCCCCc1cc(O)c2c(c1)OC(C)(C)C1CC=C(C)CC21 (stereo unspecified)	.	?	.	.	7.5µM*	.
COc1cc2c(cc1OC)C(C(=O)N1CCC3(CC1)OCCO3)C(c1ccccc1F)N(C)C2=O (stereo unspecified)	-8.4%	-0.7%	18.4µM*	4.6%	?	-5.9%
COc1cc(/C=C/[N+](=O)[O-])ccc1O	-18.5%	?	23.1µM*	16.1%	?	-22.8%
Cc1cccc(-n2c(/C=C/c3ccccn3)nc3ccccc3c2=O)c1	-8.8%	?	?	9.9%	?	.
CCCCCCC(=O)CCCCCC/C=C/C[C@@H](O)[C@H](O)[C@@](N)(CO)C(=O)O	.	2.0%	.	.	11.3%	.
O=C1N=C(N2CCCCC2)SC1=C1CCCCC1	16.4µM*	-6.1%	?	-1.9%	0.0%	?
C[N+](C)(C)CC1CCCc2ccccc2C1=O (stereo unspecified)	.	15.6%	.	.	13µM*	.
CCOc1ccc(-n2c(=O)c3c4c(sc3n(CC(=O)NCc3ccco3)c2=O)CCC4)cc1	?	4.0%	-1.9%	-1.9%	3.0%	11.6%
NC(Cc1nc2ccccc2[nH]1)c1ccc(Cl)cc1 (stereo unspecified)	13µM*	?	?	-1.3%	3.2%	?
O=c1c2ccccc2nc(/C=C/c2ccc(O)cc2)n1-c1cccc(O)c1	0.3%	?	?	-1.1%	23.1µM*	-2.5%
O=[N+]([O-])/C=C/c1c(Cl)cccc1Cl	.	6.51µM*	.	.	3.66µM*	.
CC(=O)Oc1ccc2c3c1OC1[C@@H](OC(C)=O)C=C[C@H]4[C@H](C2)N(C)CC[C@]314 (stereo partly specified)	.	-2.1%	.	.	3.4%	.
CC(=O)O[C@H](CC(=O)O)C[N+](C)(C)C	-10.5%	7.5%	-5.5%	6.8%	-0.3%	4.4%
COc1cccc(C(=O)C2CCCN(Cc3ccc(F)cc3)C2)c1 (stereo unspecified)	-1.5%	19.8%	0.1%	-2.9%	13.4%	.
COc1cccc(-n2c(/C=C/c3ccc(O)c(O)c3)nc3ccccc3c2=O)c1	1.4%	10.3µM*	8.2µM*	-4.2%[11.5 µM]	18.4µM*	-4.6%
COc1ccc(/C=C2/C(=O)N(Cc3ccco3)C(=O)N(C(C)C)C2=O)cc1	-1.3%	5.7%	4.9%	-4.2%	18.4µM*	-5.6%
C1=CC2C3C=CC(C3)C2C1 (stereo unspecified)	1.2%	?	6.2%	6.2%	-10.5%	-3.6%
Cc1nn(C)cc1/C=C1/CC2C3CC=C4CC(O)CCC4(C)C3CCC2(C)C1=O (stereo unspecified)	.	-16.0%	.	.	?	.
COc1nc2ccccc2c(=O)n1-c1ccc(C)cc1	0.1%	2.0%	-1.4%	3.1%	0.0%	9.4%
SMILES	ELG1 genotoxic	SW480 rereplic	ELG1 repair inh	AT treatment	MCF10A rereplic	p53 reactivation
C=CC1CN2CCC1CC2C(OC(=O)OCC)c1ccnc2ccc(OC)cc12 (stereo unspecified)	.	-4.2%	.	.	1.4%	.
NC(Cc1ccc(Oc2cc(I)c(O)c(I)c2)c(I)c1)C(=O)O (stereo unspecified)	.	3.8%	.	.	7.0%	.
CCOC(=O)Cn1cc([N+](=O)[O-])nc1[N+](=O)[O-]	-8.0%	23.1µM*	-0.2%	2.1%	13.8%	-9.9%
CC[C@H]1CN(C)C[C@@]2(C(=O)OC)Cc3c([nH]c4ccccc34)C(=O)C[C@@H]12	.	-41.5%	.	.	-32.3%	.
O=c1c2ccccc2nc(/C=C/c2ccc(O)cc2)n1-c1ccc(O)cc1	-3.2%	21.3%	-29.8%	7.8%	23.1µM*	-7.4%
CN(C(=O)CSc1nnc(COc2ccccc2F)n1N)C1CCCCC1	0.2%	-31.2%	9.2%	-0.1%	-25.2%	0.2%
O=C(CCc1nnc(CCCCc2ccccc2)o1)N1CCCC(O)C1 (stereo unspecified)	5.7%	-1.1%	?	-23.1%	-3.4%	0.7%
CC(C)N1C(=O)/C(=C/C=C/c2ccco2)C(=O)N(Cc2ccco2)C1=O	1.0%	?	?	14.3%	9.2µM*	-17.2%
O=C(NN=Cc1ccc(N(CCCl)CCCl)cc1)c1cc(=O)[nH]c(=O)[nH]1	.	7.31µM*	.	.	?	.
NP(=O)(Oc1ccccc1Cl)Oc1ccccc1Cl	-2.8%	-24.8%	?	1.4%	0.651µM*	6.6%
C[C@H]1CCCC(=O)CCC/C=C/c2cc(O)cc(O)c2C(=O)O1	-20.5%	-29.5%	20.6µM*	6.4%	-16.2%	-12.0%
NC(Cc1ccccc1)c1nc2ccccc2[nH]1 (stereo unspecified)	9.9%	-8.2%	?	-3.3%	-40.1%	11.6%
COc1ccc(-n2c(/C=C/c3ccc(O)c(OC)c3)nc3ccccc3c2=O)cc1	-1.0%	?	?	-4.6%	?	-1.1%
O=C(CN1C(=O)C(=O)N(C2CCCC2)C1=O)Nc1cc(Cl)ccc1[N+](=O)[O-]	2.6%	-3.5%	14.0%	-5.7%	?	0.8%
COc1ccc(CCN2CCCC(CN(C)C(=O)c3cc(C)oc3C)C2)cc1 (stereo unspecified)	18.3µM*	9.7%	?	9.9%	4.9%	35.5µM*
CCCCCC(O)C1C(=O)OC(C)C(O)\C=C/C=C\C=C/C=C\C=C(\C)C(O)C(O)C(O)CC(O)CC(O)CC(O)CC(O)CC1O (stereo unspecified)	.	-8.4%	.	.	4.9%	.
CN(C)c1ccc(/C=C2\C(=O)NC(=O)N(CCc3ccc(F)cc3)C2=O)cc1	3.6%	2.8%	11.8%	-10.1%	?	0.2%
